# Records with an inconclusive call do not appear. The source made the active and inactive calls. The calls were made as follows, unless noted: active = hit-call score of the fitted dose curve at least 0.9, where 1 is the maximum; inconclusive = response in the unintended direction; inactive = score below 0.9.
# Tests used:
# [1] = target: Retinoic acid receptor RXR-alpha (Homo sapiens) (UniProt P19793); experiment: ATG_RXRa_TRANS: Attagene TRANS-FACTORIAL HepG2 Assay for human Retinoid X Receptor alpha (RXRa) (AID 2283012)
# In short: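 Measures exogenous chimeric NR-GAL4 activity in transfected HepG2 liver cells after 24 h of dosing. Induced reporter mRNA was detected by RT-PCR with capillary electrophoresis, and gain of signal was analysed against DMSO.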
# [2] = target: human Retinoid X Receptor beta (RXRb), RXRB (gene 6257) (UniProt P28702); experiment: ATG_RXRb_TRANS: Attagene TRANS-FACTORIAL HepG2 Assay for human Retinoid X Receptor beta (RXRb) (AID 2283013)
# In short: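 Chimeric receptor-Gal4 activity was assessed in transiently transfected human HepG2 cells after 24 h exposure. Transcripts from GAL4-UAS reporters were quantified by fluorescent RT-PCR and capillary electrophoresis, with DMSO as negative control and baseline.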
# [3] = target: human Thyroid Receptor alpha (THRa1), THRA (gene 7067) (UniProt P10827); experiment: ATG_THRa1_TRANS: Attagene TRANS-FACTORIAL HepG2 Assay for human Thyroid Receptor alpha (THRa1) (AID 2283014)
# In short: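 Transient HepG2 transfection, NR-Gal4 chimera driving GAL4-UAS reporters; 24 h compound exposure; total RNA, oligo(dT) RT, PCR, fluorescent primer extension, capillary electrophoresis. Upward direction vs DMSO control.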
# [4] = read-out: E-selectin (Homo sapiens) (UniProt P16581); experiment: BSK_3C_Eselectin: BioMAP Diversity Plus: 3C Assay for Eselectin Biomarker Activity (AID 2283015; active = hit-call score of the fitted dose curve at least 0.9, where 1 is the maximum; inactive = score below 0.9;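 also: cell surface E-selectin protein quantified by ELISA 24 h after dosing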); conditions: primary human endothelial cells (HUVEC); actives raise or lower the signal
# In short: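 HUVEC, 3C stimulation; compound exposure 24 h; E-selectin by ELISA; gain- or loss-of-signal fitted bidirectionally vs DMSO baseline.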
# [5] = read-out: Interleukin-1 alpha (IL1a), IL1A (gene 3552); experiment: BSK_BE3C_IL1a: BioMAP Diversity Plus: BE3C Assay for Interleukin-1 alpha (IL1a) Biomarker Activity (AID 2283016; active = hit-call score of the fitted dose curve at least 0.9, where 1 is the maximum; inactive = score below 0.9); conditions: primary human bronchial epithelial cells; actives raise or lower the signal
# In short: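 Signal from IL-1a ELISA, taken 24 h after chemical dosing of human bronchial epithelial cells, is compared with DMSO as baseline using bidirectional curve fitting.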
# [6] = read-out: Monocyte Chemoattractant Protein-1 (MCP1), CCL2 (gene 6347); experiment: BSK_3C_MCP1: BioMAP Diversity Plus: 3C Assay for Monocyte Chemoattractant Protein-1 (MCP1) Biomarker Activity (AID 2283017; active = hit-call score of the fitted dose curve at least 0.9, where 1 is the maximum; inactive = score below 0.9); conditions: primary human endothelial cells (HUVEC); actives raise or lower the signal
# In short: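 HUVEC, 3C system; 24 h chemical exposure; MCP-1 by ELISA; bidirectional curve fit vs DMSO baseline.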
# [7] = read-out: Monocyte Chemoattractant Protein-1 (MCP1), CCL2 (gene 6347); experiment: BSK_4H_MCP1: BioMAP Diversity Plus: 4H Assay for Monocyte Chemoattractant Protein-1 (MCP1) Biomarker Activity (AID 2283018; active = hit-call score of the fitted dose curve at least 0.9, where 1 is the maximum; inactive = score below 0.9); conditions: primary human endothelial cells (HUVEC); actives raise or lower the signal
# In short: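 Endothelial cells from umbilical vein were treated with test chemical, then after 24 h MCP-1 levels were quantified by ELISA; endpoint values came from bidirectional fitting with DMSO as baseline of activity.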
# [8] = read-out: Human Leukocyte Antigen - DR isotype (HLADR), HLA-DRA (gene 3122); experiment: BSK_3C_HLADR: BioMAP Diversity Plus: 3C Assay for Human Leukocyte Antigen - DR isotype (HLADR) Biomarker Activity (AID 2283019; active = hit-call score of the fitted dose curve at least 0.9, where 1 is the maximum; inactive = score below 0.9;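 as to outcome: ELISA of cell-surface HLA-DR on HUVEC 24 h after dosing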); conditions: primary human endothelial cells (HUVEC); actives raise or lower the signal
# In short: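 HUVEC, 3C stimulation, 24 h post-dose; HLA-DR by ELISA; bidirectional curve fit vs DMSO baseline; gain or loss of signal scored.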
# [9] = read-out: Interleukin-8 (IL8), CXCL8 (gene 3576); experiment: BSK_3C_IL8: BioMAP Diversity Plus: 3C Assay for Interleukin-8 (IL8) Biomarker Activity (AID 2283020; active = hit-call score of the fitted dose curve at least 0.9, where 1 is the maximum; inactive = score below 0.9); conditions: primary human endothelial cells (HUVEC); actives raise or lower the signal
# In short: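 Endothelial primary cells of human umbilical vein origin are dosed with chemical; after 24 h the IL-8 biomarker is measured by ELISA, and concentration–response is fitted in both directions versus DMSO.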
# [10] = read-out: Monokine induced gamma interferon (MIG), CXCL9 (gene 4283); experiment: BSK_3C_MIG: BioMAP Diversity Plus: 3C Assay for Monokine induced gamma interferon (MIG) Biomarker Activity (AID 2283021; active = hit-call score of the fitted dose curve at least 0.9, where 1 is the maximum; inactive = score below 0.9); conditions: primary human endothelial cells (HUVEC); actives raise or lower the signal
# In short: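 Endothelial primary cells (human umbilical vein) are dosed with test chemical in the 3C system. MIG levels are measured by ELISA at 24 h and fitted in both directions relative to DMSO.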
# [11] = BSK_3C_SRB: Viability Assessment in the BioMAP Diversity Plus: 3C Assay (AID 2283023; active = hit-call score of the fitted dose curve at least 0.9, where 1 is the maximum; inactive = score below 0.9;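 also: fitted both ways against DMSO so a hit may be signal rise or drop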); conditions: primary human endothelial cells (HUVEC)
# In short: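 HUVEC, 24 h post-dose; 10% TCA fix, 0.1% SRB stain, A560 nm. Bidirectional curve fit vs DMSO negative control.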
# [12] = read-out: Matrix Metallopeptidase 1 (MMP1), MMP1 (gene 4312); experiment: BSK_BE3C_MMP1: BioMAP Diversity Plus: BE3C Assay for Matrix Metallopeptidase 1 (MMP1) Biomarker Activity (AID 2283024; active = hit-call score of the fitted dose curve at least 0.9, where 1 is the maximum; inactive = score below 0.9); conditions: primary human bronchial epithelial cells; actives raise or lower the signal
# In short: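 MMP1 signal, measured by ELISA after a 24 h chemical exposure of human primary bronchial epithelial cells, is analysed with bidirectional fitting using DMSO as negative control.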
# [13] = BSK_3C_Vis: BioMAP Diversity Plus: 3C Assay for Morphology Visualization (AID 2283025; active = hit-call score of the fitted dose curve at least 0.9, where 1 is the maximum; inactive = score below 0.9;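 also: fitted both ways so gain or loss versus DMSO counts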); conditions: primary human endothelial cells (HUVEC)
# In short: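 Morphology read by light microscopy serves as a background control for the multiplexed 3C assay in human umbilical vein endothelial cells, taken 24 h after dosing, with DMSO as the negative control and bidirectional curve fitting.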
# [14] = read-out: Pselectin, SELP (gene 6403); experiment: BSK_4H_Pselectin: BioMAP Diversity Plus: 4H Assay for Pselectin Biomarker Activity (AID 2283026; active = hit-call score of the fitted dose curve at least 0.9, where 1 is the maximum; inactive = score below 0.9); conditions: primary human endothelial cells (HUVEC); actives raise or lower the signal
# In short: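 Endothelial primary cells (human umbilical vein) are dosed, incubated 24 h, and assayed for surface P-selectin by ELISA; responses in either direction are fitted relative to the DMSO negative control.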
# [15] = BSK_4H_SRB: Viability Assessment in the BioMAP Diversity Plus: 4H Assay (AID 2283027; active = hit-call score of the fitted dose curve at least 0.9, where 1 is the maximum; inactive = score below 0.9;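 also: cells exposed to compound for 24 h before staining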); conditions: primary human endothelial cells (HUVEC)
# In short: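 Cytotoxicity read-out in primary human endothelial cells: after 24 h compound exposure, cells were TCA-fixed (10%), stained with 0.1% SRB and absorbance taken at 560 nm. Values fitted in both directions relative to DMSO.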
# [16] = BSK_BE3C_SRB: Viability Assessment in the BioMAP Diversity Plus: BE3C Assay (AID 2283028; active = hit-call score of the fitted dose curve at least 0.9, where 1 is the maximum; inactive = score below 0.9); conditions: primary human bronchial epithelial cells
# In short: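 Primary human bronchial epithelium; chemical dosing, 24 h; 10% TCA fix, 0.1% SRB stain, A560; bidirectional fit vs DMSO baseline.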
# [17] = read-out: Thrombomodulin, THBD (gene 7056); experiment: BSK_3C_Thrombomodulin: BioMAP Diversity Plus: 3C Assay for Thrombomodulin Biomarker Activity (AID 2283029; active = hit-call score of the fitted dose curve at least 0.9, where 1 is the maximum; inactive = score below 0.9); conditions: primary human endothelial cells (HUVEC); actives raise or lower the signal
# In short: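 Endothelial cells from umbilical vein are dosed with test chemical and incubated 24 h. Thrombomodulin is then quantified by ELISA, with DMSO serving as negative control and activity baseline.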
# [18] = read-out: Urokinase-type plasminogen activator receptor (uPAR), PLAUR (gene 5329); experiment: BSK_4H_uPAR: BioMAP Diversity Plus: 4H Assay for Urokinase-type plasminogen activator receptor (uPAR) Biomarker Activity (AID 2283030; active = hit-call score of the fitted dose curve at least 0.9, where 1 is the maximum; inactive = score below 0.9); conditions: primary human endothelial cells (HUVEC); actives raise or lower the signal
# In short: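 HUVEC, 24 h post-dose; uPAR by ELISA; bidirectional fit vs DMSO baseline.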
# [19] = read-out: Vascular endothelial growth factor receptor 2 (Homo sapiens) (UniProt P35968); experiment: BSK_4H_VEGFRII: BioMAP Diversity Plus: 4H Assay for Vascular endothelial growth factor receptor 2 (VEGFR2) Biomarker Activity (AID 2283031; active = hit-call score of the fitted dose curve at least 0.9, where 1 is the maximum; inactive = score below 0.9); conditions: primary human endothelial cells (HUVEC); actives raise or lower the signal
# In short: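 HUVEC (human primary), 4H system; 24 h post-dose; VEGFRII by ELISA; bidirectional curve fit vs DMSO baseline; gain or loss of signal scored.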
# [20] = target: human Vitamin D Receptor (VDR), VDR (gene 7421) (UniProt P11473); experiment: ATG_VDR_TRANS: Attagene TRANS-FACTORIAL HepG2 Assay for human Vitamin D Receptor (VDR) (AID 2283022)
# In short: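 RT-PCR/capillary electrophoresis read-out of reporter mRNA induction in transiently transfected HepG2; 24 h dosing; chimeric NR-Gal4 (TRANS format); gain-of-signal fit against DMSO baseline.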
# Chain of human Retinoid X Receptor beta (RXRb), RXRB (gene 6257) (P28702 whole entry, looked up, the tested form may be a part): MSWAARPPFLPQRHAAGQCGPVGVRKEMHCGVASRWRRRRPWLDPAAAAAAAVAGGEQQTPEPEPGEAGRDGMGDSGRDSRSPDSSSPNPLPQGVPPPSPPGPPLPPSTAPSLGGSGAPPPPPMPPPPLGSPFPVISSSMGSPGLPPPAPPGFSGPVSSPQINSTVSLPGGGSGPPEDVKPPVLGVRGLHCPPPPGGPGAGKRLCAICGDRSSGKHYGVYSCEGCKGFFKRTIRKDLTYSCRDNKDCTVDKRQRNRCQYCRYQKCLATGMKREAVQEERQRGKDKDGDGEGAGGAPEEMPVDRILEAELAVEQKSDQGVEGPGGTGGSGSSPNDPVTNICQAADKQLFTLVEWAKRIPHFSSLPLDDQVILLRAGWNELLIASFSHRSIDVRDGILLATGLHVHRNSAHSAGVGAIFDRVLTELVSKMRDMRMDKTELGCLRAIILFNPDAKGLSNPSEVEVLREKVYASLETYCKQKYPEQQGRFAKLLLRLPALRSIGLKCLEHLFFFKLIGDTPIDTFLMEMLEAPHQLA
# Chain of Retinoic acid receptor RXR-alpha (Homo sapiens) (P19793 whole entry, looked up, the tested form may be a part): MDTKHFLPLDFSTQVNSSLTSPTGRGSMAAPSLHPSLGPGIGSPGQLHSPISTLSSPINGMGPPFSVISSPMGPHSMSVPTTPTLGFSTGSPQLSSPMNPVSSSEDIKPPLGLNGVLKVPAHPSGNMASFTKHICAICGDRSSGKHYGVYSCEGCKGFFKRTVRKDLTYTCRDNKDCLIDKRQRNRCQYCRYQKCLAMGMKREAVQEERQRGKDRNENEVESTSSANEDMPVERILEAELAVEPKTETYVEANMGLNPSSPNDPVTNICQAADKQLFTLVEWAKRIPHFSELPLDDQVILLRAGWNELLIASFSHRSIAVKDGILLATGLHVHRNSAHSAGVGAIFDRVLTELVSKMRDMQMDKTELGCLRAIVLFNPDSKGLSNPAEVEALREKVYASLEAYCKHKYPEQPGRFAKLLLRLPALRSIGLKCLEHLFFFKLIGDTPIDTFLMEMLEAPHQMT
# Chain of human Vitamin D Receptor (VDR), VDR (gene 7421) (P11473 whole entry, looked up, the tested form may be a part): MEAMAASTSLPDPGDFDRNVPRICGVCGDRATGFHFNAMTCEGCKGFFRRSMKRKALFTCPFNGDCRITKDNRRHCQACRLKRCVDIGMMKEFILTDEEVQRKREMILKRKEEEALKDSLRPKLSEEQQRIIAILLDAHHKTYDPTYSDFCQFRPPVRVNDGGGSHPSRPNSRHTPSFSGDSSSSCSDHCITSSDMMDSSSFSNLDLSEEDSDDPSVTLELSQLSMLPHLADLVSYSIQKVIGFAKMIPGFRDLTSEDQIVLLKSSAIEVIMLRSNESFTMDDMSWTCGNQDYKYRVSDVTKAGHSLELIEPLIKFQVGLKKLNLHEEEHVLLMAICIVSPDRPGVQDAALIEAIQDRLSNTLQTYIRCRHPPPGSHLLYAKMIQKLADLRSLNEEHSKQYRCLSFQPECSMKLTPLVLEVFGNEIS
# Chain of human Thyroid Receptor alpha (THRa1), THRA (gene 7067) (P10827 whole entry, looked up, the tested form may be a part): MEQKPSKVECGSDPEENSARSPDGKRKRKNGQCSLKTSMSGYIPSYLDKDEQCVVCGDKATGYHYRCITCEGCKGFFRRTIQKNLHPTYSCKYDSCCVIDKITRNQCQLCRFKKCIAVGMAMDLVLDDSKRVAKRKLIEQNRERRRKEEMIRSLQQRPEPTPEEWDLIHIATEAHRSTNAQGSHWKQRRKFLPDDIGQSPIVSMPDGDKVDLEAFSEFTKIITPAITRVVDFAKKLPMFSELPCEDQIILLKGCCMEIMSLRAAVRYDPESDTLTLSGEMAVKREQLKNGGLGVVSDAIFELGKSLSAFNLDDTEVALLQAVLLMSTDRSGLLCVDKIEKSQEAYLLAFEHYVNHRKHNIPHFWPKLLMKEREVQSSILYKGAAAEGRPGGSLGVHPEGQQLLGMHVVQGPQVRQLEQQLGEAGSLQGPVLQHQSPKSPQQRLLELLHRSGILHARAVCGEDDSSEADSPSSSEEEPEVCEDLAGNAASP
# Chain of E-selectin (Homo sapiens) (P16581 whole entry, looked up): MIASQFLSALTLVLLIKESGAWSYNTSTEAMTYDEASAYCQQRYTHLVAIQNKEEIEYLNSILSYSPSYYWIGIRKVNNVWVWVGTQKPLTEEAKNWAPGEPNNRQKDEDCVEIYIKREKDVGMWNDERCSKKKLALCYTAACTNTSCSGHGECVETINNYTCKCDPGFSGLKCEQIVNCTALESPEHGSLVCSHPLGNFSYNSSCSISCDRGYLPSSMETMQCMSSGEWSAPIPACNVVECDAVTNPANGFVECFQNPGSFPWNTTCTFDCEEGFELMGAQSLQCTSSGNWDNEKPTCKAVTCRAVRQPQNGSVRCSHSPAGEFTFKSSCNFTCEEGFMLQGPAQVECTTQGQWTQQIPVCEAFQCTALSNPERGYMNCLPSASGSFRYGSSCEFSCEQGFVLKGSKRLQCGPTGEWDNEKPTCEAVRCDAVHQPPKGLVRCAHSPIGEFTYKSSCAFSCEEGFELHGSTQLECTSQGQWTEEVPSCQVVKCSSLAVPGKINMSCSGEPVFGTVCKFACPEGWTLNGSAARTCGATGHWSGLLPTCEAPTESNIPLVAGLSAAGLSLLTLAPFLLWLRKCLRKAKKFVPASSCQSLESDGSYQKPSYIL
smiles,measurement,setting,value
CCc1cc(Cc2cc(CC)cc(C(C)(C)C)c2O)c(O)c(C(C)(C)C)c1,outcome,[1],inactive
same,AC50,[2],5.71 µM (active)
same,outcome,[3],inactive
Nc1ccccc1[N+](=O)[O-],outcome,[1],inactive
same,outcome,[2],inactive
same,outcome,[3],inactive
O=C1c2ccccc2C(=O)c2c(O)ccc(O)c21,outcome,[1],inactive
same,outcome,[2],inactive
same,outcome,[3],inactive
same,outcome,[4],inactive
same,outcome,[5],inactive
same,outcome,[6],inactive
same,outcome,[7],inactive
same,AC50,[8],8.08 µM (active)
same,AC50,[9],2.12 µM (active)
same,outcome,[10],inactive
same,outcome,[11],inactive
same,outcome,[12],inactive
same,AC50,[13],13.6 µM (active)
same,outcome,[14],inactive
same,outcome,[15],inactive
same,outcome,[16],inactive
same,outcome,[17],inactive
same,AC50,[18],6.4 µM (active)
same,outcome,[19],inactive
Cc1cc(C)nc(NS(=O)(=O)c2ccc(N)cc2)n1,outcome,[1],inactive
same,outcome,[2],inactive
same,outcome,[3],inactive
CCCC(=O)C(CC)Sc1ccoc1C (stereo not given),outcome,[1],inactive
same,AC50,[2],46.1 µM (active)
same,outcome,[3],inactive
same,outcome,[20],inactive
CCCCC(CC)COC(=O)c1ccc(O)cc1 (stereo not given),outcome,[1],inactive
same,AC50,[2],33.4 µM (active)
same,outcome,[3],inactive
same,outcome,[20],inactive
C[Si](C)(C)O[Si](C)(C)C,outcome,[1],inactive
same,outcome,[2],inactive
same,outcome,[3],inactive
same,outcome,[20],inactive
O=C(O)c1cc(C(=O)O)cc([N+](=O)[O-])c1,outcome,[1],inactive
same,outcome,[2],inactive
same,outcome,[3],inactive
same,outcome,[20],inactive
C[C@H](CCC(=O)NCC(=O)O)[C@H]1CC[C@H]2[C@@H]3[C@H](O)C[C@@H]4C[C@H](O)CC[C@]4(C)[C@H]3C[C@H](O)[C@]12C,outcome,[1],inactive
same,outcome,[2],inactive
same,AC50,[3],68.7 µM (active)
same,outcome,[20],inactive
CCCCC1CCC(O)CC1 (stereo not given),outcome,[1],inactive
same,outcome,[2],inactive
same,outcome,[3],inactive
same,outcome,[20],inactive
CC(=O)c1c(C)c([N+](=O)[O-])c(C(C)(C)C)c([N+](=O)[O-])c1C,AC50,[1],6.93 µM (active)
same,AC50,[2],1 µM (active)
same,outcome,[4],inactive
same,outcome,[5],inactive
same,outcome,[6],inactive
same,outcome,[7],inactive
same,outcome,[8],inactive
same,outcome,[9],inactive
same,outcome,[10],inactive
same,outcome,[11],inactive
same,outcome,[12],inactive
same,outcome,[13],inactive
same,outcome,[14],inactive
same,outcome,[15],inactive
same,outcome,[16],inactive
same,outcome,[17],inactive
same,outcome,[18],inactive
same,outcome,[19],inactive

# From PubChem BioAssay (EPA / NIEHS)
